Data from PubChem BioAssay (NCATS).
Inconclusive results are not listed. Calls of active or inactive are those of the source. Unless noted, the call rests on the fitted dose curve; in most records, active means well fitted cell-killing curve with a large enough effect; inconclusive means small, poorly fitted or top-dose-only effect, or effect the other way; inactive means no such curve, though single readings can be large or run the other way.

Columns and labels:
[1] = Quantitative High-Throughput drug screen in 47 multiple myeloma cell lines against the NCATS MIPE library collection: KMS34_JCRB cell viability assay (AID 1918985); further: potency means the concentration at half of the fitted maximal effect; nearly all actives have a fitted effect of over 40% in size
In short: (§1)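 Inhibition of viability over 48 h was scored by ATP content (CellTiter-Glo) in 500-cell wells. Zero and full viability were defined by media-only and DMSO-only wells.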

[2] = Quantitative High-Throughput drug screen in 47 multiple myeloma cell lines against the NCATS MIPE library collection: OCIMY5_PLB cell viability assay (AID 1918988); further: potency means the concentration at half of the fitted maximal effect; nearly all actives have a fitted effect of over 65% in size
In short: as §1

[3] = Quantitative High-Throughput drug screen in 47 multiple myeloma cell lines against the NCATS MIPE library collection: OPM1_PLB cell viability assay (AID 1918989); further: potency means the concentration at half of the fitted maximal effect; nearly all actives have a fitted effect of over 40% in size
In short: as §1

[4] = Quantitative High-Throughput drug screen in 47 multiple myeloma cell lines against the NCATS MIPE library collection: U266_ATCC cell viability assay (AID 1919864); further: potency means the concentration at half of the fitted maximal effect; nearly all actives have a fitted effect of over 35% in size
In short: as §1

[5] = Quantitative High-Throughput drug screen in 47 multiple myeloma cell lines against the NCATS MIPE library collection: XG6_PLB cell viability assay (AID 1919865); further: potency means the concentration at half of the fitted maximal effect; nearly all actives have a fitted effect of over 40% in size
In short: as §1

[6] = Quantitative High-Throughput drug screen in 47 multiple myeloma cell lines against the NCATS MIPE library collection: XG1_PLB cell viability assay (AID 1919866); further: potency means the concentration at half of the fitted maximal effect; nearly all actives have a fitted effect of over 35% in size
In short: as §1

[7] = Quantitative High-Throughput drug screen in 47 multiple myeloma cell lines against the NCATS MIPE library collection: VP6_DJ cell viability assay (AID 1919867); further: potency means the concentration at half of the fitted maximal effect; nearly all actives have a fitted effect of over 40% in size
In short: as §1

[8] = Quantitative High-Throughput drug screen in 47 multiple myeloma cell lines against the NCATS MIPE library collection: UTMC2_PLB cell viability assay (AID 1919868); details: CellTiter-Glo ATP luminescence, 48 h; viability (% of DMSO control): at 45.8 µM (top of the series) unless noted; further: potency means the concentration at half of the fitted maximal effect; nearly all actives have a fitted effect of over 55% in size
In short: as §1

[9] = Quantitative High-Throughput drug screen in 47 multiple myeloma cell lines against the NCATS MIPE library collection: PE2_PLB cell viability assay (AID 1919869); further: potency means the concentration at half of the fitted maximal effect; nearly all actives have a fitted effect of over 35% in size
In short: as §1

[10] = Quantitative High-Throughput drug screen in 47 multiple myeloma cell lines against the NCATS MIPE library collection: PCM6_Riken cell viability assay (AID 1919870); further: potency means the concentration at half of the fitted maximal effect; nearly all actives have a fitted effect of over 30% in size
In short: as §1

[11] = Quantitative High-Throughput drug screen in 47 multiple myeloma cell lines against the NCATS MIPE library collection: KMS11_JCRBsus cell viability assay (AID 1919873); further: potency means the concentration at half of the fitted maximal effect; nearly all actives have a fitted effect of over 50% in size
In short: as §1

[12] = qHTS drug screen for cell cycle checkpoint inhibitors in PARPi-resistant BRCA-mutant ovarian cancer cell lines. (AID 1963452; calls by dose curve); details: PEO1/OlaR viability, CellTiter-Glo luminescence, 96 h, stronger effect = lower value
In short: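 PEO1, PEO4 and PEO1/OlaR ovarian cancer cells, 600 per well, exposed 96 h at 37C to a dilution series. Viability read by CellTiter-Glo luminescence, normalized to DMSO and empty wells; activity summarized as Z-AUC.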

[13] = Quantitative High-Throughput drug screen in 47 multiple myeloma cell lines against the NCATS MIPE library collection: L363_DSMZ cell viability assay (AID 1918984); further: nearly all actives have a fitted effect of over 40% in size; further: potency means the concentration at half of the fitted maximal effect
In short: as §1

[14] = Quantitative High-Throughput drug screen in 47 multiple myeloma cell lines against the NCATS MIPE library collection: SKMM1_PLB cell viability assay (AID 1919863); details: SKMM1 myeloma viability, CellTiter-Glo ATP, 48 h; viability: stronger effect = lower value; further: potency means the concentration at half of the fitted maximal effect; nearly all actives have a fitted effect of over 35% in size
In short: as §1

[15] = Quantitative High-Throughput drug screen in 47 multiple myeloma cell lines against the NCATS MIPE library collection: RPMI8226_ATCC cell viability assay (AID 1919871); further: potency means the concentration at half of the fitted maximal effect; nearly all actives have a fitted effect of over 30% in size
In short: as §1

[16] = qHTS for identification of novel therapeutic agents for treatment of microphthalmiaassociated transcription factor (MiT) renal cell carcinoma (RCC) (AID 1963991; calls by dose curve; further: potency means the concentration at half of the fitted maximal effect); details: CellTiter-Glo, 48 h; for z-score: stronger effect = lower value
In short: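 Viability of three TFE3-fusion renal carcinoma lines measured by CellTiter-Glo after 48 h treatment with each of 1912 compounds at 11 concentrations. Responses scaled between DMSO (100%) and empty wells (0%) before curve fitting.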

[17] = Quantitative High-Throughput drug screen in 47 multiple myeloma cell lines against the NCATS MIPE library collection: OCIMY7_PLB cell viability assay (AID 1918987); further: potency means the concentration at half of the fitted maximal effect; nearly all actives have a fitted effect of over 65% in size
In short: as §1

[18] = Quantitative High-Throughput drug screen in 47 multiple myeloma cell lines against the NCATS MIPE library collection: OPM2_DSMZ cell viability assay (AID 1919872); further: potency means the concentration at half of the fitted maximal effect; nearly all actives have a fitted effect of over 30% in size
In short: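 Luminescent ATP measurement with CellTiter-Glo gives viability, scaled between DMSO-only wells (100%) and media-only wells (0%). Cells, 500 per well, faced library compounds for 48 hours at 37C.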

[19] = Quantitative High-Throughput drug screen in 47 multiple myeloma cell lines against the NCATS MIPE library collection: KMS28BM_JCRB cell viability assay (AID 1919874)
In short: as §1

[20] = measured here: PEO1 parental Z-AUC

CC[C@H](CO)Nc1nc(NCc2ccccc2)c2ncn(C(C)C)c2n1
1.03: Z-AUC [12, 20]
active: Potency [1] 26.4 µM | Potency [2] 18.7 µM | Potency [3] 23.5 µM | Potency [4] 23.5 µM | Potency [5] 14.8 µM | Potency [6] 16.6 µM | Potency [7] 18.7 µM | Potency [8] 23.5 µM | Potency [9] 14.8 µM | Potency [10] 9.35 µM | Potency [11] 20.9 µM
1.29: Z-AUC ([12]; measured here: PEO4 Z-AUC)
inactive: Z-AUC [12] 0.956

Cc1cccc(C=NNc2cc(N3CCOCC3)nc(OCCc3ccccn3)n2)c1
active: Potency [13] 0.235 µM | Potency [2] 23.5 µM | Potency [3] 4.18 µM | Potency [14] 16.6 µM | Potency [4] 6.62 µM | Potency [5] 16.6 µM | Potency [6] 23.5 µM | Potency [15] 18.7 µM | Potency [11] 2.64 µM | Potency ([16]; TFE3-RCC UOK109 viability, active = Z-AUC below -0.8 in all three lines) 0.118 µM
-0.897: z-score ([16]; TFE3-RCC UOK109 viability, measured here: UOK109 Z-AUC)
-1.42: z-score ([16]; TFE3-RCC viability, measured here: UOK124 Z-AUC)
-0.962: z-score ([16]; TFE3-RCC viability, measured here: UOK145 Z-AUC)

COc1cc(Nc2ncc(F)c(Nc3ccc4c(n3)N(COP(=O)(O)O)C(=O)C(C)(C)O4)n2)cc(OC)c1OC
active: Potency [13] 2.35 µM | Potency [17] 1.87 µM | Potency [2] 26.4 µM | Potency [3] 1.87 µM | Potency [5] 1.48 µM | Potency [6] 0.662 µM | Potency [7] 1.48 µM | Potency [8] 5.26 µM | Potency [9] 1.18 µM | Potency [10] 9.35 µM | Potency [15] 20.9 µM | Potency [18] 18.7 µM | Potency [11] 2.96 µM
inactive: Z-AUC [12] 0.561
0.402: Z-AUC [12, 20]
0.538: Z-AUC ([12]; measured here: PEO4 Z-AUC)

COc1cccc(-c2ccc(NC(=O)C3=C(C(=O)O)CCC3)c(F)c2)c1
active: Potency [3] 6.62 µM | Potency [14] 5.9 µM | Potency [4] 13.2 µM | Potency [6] 4.18 µM | Potency [10] 3.32 µM | Potency [15] 13.2 µM | Potency [11] 14.8 µM
inactive: Potency [13]

Cc1cnc(Nc2ccc(F)cc2Cl)nc1-c1c[nH]c(C(=O)N[C@H](CO)c2cccc(Cl)c2)c1
inactive: Z-AUC [12] 0.276
active: Potency [13] 1.32 µM | Potency [17] 4.69 µM | Potency [2] 18.7 µM | Potency [3] 20.9 µM | Potency [14] 20.9 µM | Potency [4] 20.9 µM | Potency [5] 3.72 µM | Potency [6] 13.2 µM | Potency [7] 5.26 µM | Potency [8] 18.7 µM | Potency [9] 6.62 µM | Potency [10] 18.7 µM | Potency [15] 20.9 µM | Potency [18] 18.7 µM | Potency [11] 16.6 µM | Potency [19] 20.9 µM
0.18: Z-AUC ([12]; measured here: PEO4 Z-AUC)
0.0916: Z-AUC [12, 20]

CC(C)(C)NC(=O)[C@H]1CN(Cc2cccnc2)CCN1C[C@@H](O)C[C@@H](Cc1ccccc1)C(=O)N[C@H]1c2ccccc2C[C@H]1O
active: Potency [2] 26.4 µM | Potency [3] 11.8 µM | Potency [14] 18.7 µM | Potency [5] 23.5 µM | Potency [6] 2.96 µM | Potency [7] 7.43 µM | Potency [10] 8.33 µM | Potency [11] 18.7 µM

C[C@]1(CO)CN(c2cc(C(=O)Nc3ccc4c(c3)-c3c(c(C(N)=O)nn3-c3ccc(F)cc3)CC4)c(Cl)cn2)C[C@@]1(C)CO
active: Potency [17] 1.87 µM | Potency [2] 8.33 µM | Potency [3] 3.72 µM | Potency [4] 18.7 µM | Potency [5] 4.18 µM | Potency [6] 14.8 µM | Potency [7] 16.6 µM | Potency [8] 11.8 µM | Potency [10] 16.6 µM | Potency [11] 3.72 µM
